Rows were chosen to be rich in hits. Some 32% of all compounds tested hit in one or more screens of this group.
CYP2C9 activ: activators of human CYP2C9. recombinant CYP2C9, luciferin-H conversion, luminescence; stronger effect = higher value; factor 1 = untreated enzyme, 0 = blocked. 96,000 tested, 1.4% active. P11712. AID 1024. activation factor at 5 µM;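 active = activation factor of 2 or more for CYP2C9 at a 5 µM dose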;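 also: 0 = sulfaphenazole-blocked wells and 1 = vehicle-only wells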
Target sequence (P11712 whole entry, looked up): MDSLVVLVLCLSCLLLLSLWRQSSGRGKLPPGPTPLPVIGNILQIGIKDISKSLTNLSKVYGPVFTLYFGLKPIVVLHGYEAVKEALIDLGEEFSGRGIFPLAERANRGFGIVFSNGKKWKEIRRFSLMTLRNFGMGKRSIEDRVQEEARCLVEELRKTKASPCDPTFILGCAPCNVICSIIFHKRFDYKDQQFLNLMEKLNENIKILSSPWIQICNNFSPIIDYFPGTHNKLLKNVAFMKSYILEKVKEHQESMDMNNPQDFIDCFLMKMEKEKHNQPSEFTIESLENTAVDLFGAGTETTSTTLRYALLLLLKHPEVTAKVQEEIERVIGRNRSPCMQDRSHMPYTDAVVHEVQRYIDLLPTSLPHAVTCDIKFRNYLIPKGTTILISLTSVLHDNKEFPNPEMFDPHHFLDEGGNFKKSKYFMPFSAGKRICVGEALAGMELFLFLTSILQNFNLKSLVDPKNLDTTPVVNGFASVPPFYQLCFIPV
PostGolgi yeast: growth inhibition of a yeast mutant, post-Golgi transport screen. post-Golgi transport phenotypic cell assay. inhibition, % at 10 µM. 98,000 tested, 0.9% active. AID 739;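 also: yeast cells grown in 1536-well plates; yeast grown about 18 h at 30C before absorbance read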
PostGolgi ctrl: inhibits growth of the yeast control strain; efflux-deficient yeast background strain, growth absorbance A615, 16 h; inhibition, % at 10 µM; 98,000 tested, 5% active; AID 738
CYP2C19 inh: inhibitors of human CYP2C19 | P33261 | CYP2C19 Supersomes, luciferin-H EGE luminescence, 30 min | inhibition, % at 5 µM | 96,000 tested, 21% active;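 active = CYP2C19 inhibition above a set limit at 5 µM in the primary screen, cut at about 50% in these data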;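 also: plate controls were negative control wells for no effect and 2.5 mM tranylcypromine positive control for full effect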
CYP2C19 act: activators of human cytochrome P450 2C19. P33261. recombinant CYP2C19, luciferin-H EGE luminescence; stronger effect = higher value; 0 = fully inhibited enzyme, 1 = untreated enzyme. activation factor at 5 µM. 96,000 tested, under 10 active;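 active = activation factor of at least 2 at 5 µM in the primary screen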;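 also: 0 = wells with 2.5 mM tranylcypromine and 1 = vehicle-only wells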
CYP2C9 inh: human CYP2C9 inhibition; P11712; CYP2C9 Supersomes, luciferin-H conversion, luminescence; inhibition, % at 5 µM; 96,000 tested, 20% active; AID 777;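 active = blocking of liver enzyme CYP2C9 beyond about 50% at 5 µM, limit read from the data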
* marks the source's active call; other numbers are inactive results; / = not tested or not shown. Rule as the data show it, unless noted: active = inhibition above about 30%; inactive = the rest.

SMILES	CYP2C9 activ	PostGolgi yeast	PostGolgi ctrl	CYP2C19 inh	CYP2C19 act	CYP2C9 inh
Cc1nn(-c2cccc(C(F)(F)F)c2)c(Cl)c1/C=N/n1cnnc1	0	6	4	90*	0.1	95*
COc1ccc(N/C=C/C(=O)c2ccc(Oc3ncccn3)cc2)cc1	0.9	-4	3	11	0.9	10
O=C(/C=C/c1ccccc1)NCCSc1ccc(Cl)cc1	1.5	1	7	15	0.9	-53
FC(F)(F)c1nnc2c(Sc3ccccc3)nc3ccc(Cl)cc3n12	0.7	-3	15	50*	0.5	26
CCCCNC(=O)CN1C(=O)NC2NC(=O)NC21 (centres undefined)	1.1	-5	-3	-12	1.1	-11
CCOc1ccccc1N(CC(=O)Nc1ccc(S(=O)(=O)N2CCOCC2)cc1)S(=O)(=O)c1ccccc1	1	1	-5	-2	1	-2
COC(=O)c1ccccc1NC(=O)C1CCCN(S(=O)(=O)c2ccc(F)cc2)C1 (centres undefined)	0.2	0	9	90*	0.1	80*
COCCn1c(SCC(=O)c2ccccc2)nc2c(c1=O)SC(C)C2 (centres undefined)	0	/	/	91*	0.1	96*
O=C(Nc1cc(Cl)ccc1Cl)c1ccc(OC(=O)c2ccco2)cc1	1.5	5	6	-8	1.1	-51
COc1ccc(-c2[nH]c(-c3ccc(F)cc3)nc2SCC(=O)NCc2ccco2)cc1OC	0.5	-16	1	51*	0.5	48
COc1ccc(C(=O)CSc2nnc(CNc3ccc(C)cc3C)n2Cc2ccco2)cc1	0.4	1	15	88*	0.1	57*
Cc1ccc(NC(=O)Cn2c(=O)n(CCCCC(=O)NCc3ccco3)c(=O)c3ccccc32)cc1	0.2	-17	-2	46	0.5	82*
O=C(NCc1ccco1)C(c1ccccc1)N(Cc1cccnc1)C(=O)Cn1nnc2ccccc21 (centres undefined)	1	10	9	10	0.9	3
CC1CCN(S(=O)(=O)c2ccc(S(=O)(=O)N3CCN4CCCC4C3)cc2)CC1 (centres undefined)	0.9	/	/	14	0.9	12
COc1ccc(S(=O)(=O)N2CCC(C(=O)N3CCCCCC3)CC2)cc1	2.5*	-1	16	85*	0.2	-152
O=C(c1cc2nc(-c3ccco3)cc(C(F)(F)F)n2n1)N1CCN(c2ccccn2)CC1	0.7	12	8	30	0.7	27
COc1ccc(Oc2nc(C(F)(F)F)nc3ccccc23)cc1	0.9	0	-2	14	0.9	10
O=C(c1cnc2n(c1=O)CCS2)N1CCN(c2ccccc2F)CC1	1	11	1	34	0.7	-4
O=C1C2C3C=CC([C@@H]2C(=O)N1c1nccs1)C31CC1 (some centres undefined)	0.9	-2	6	76*	0.2	9
Cc1cc2ccccc2c(=O)n1CC(=O)N(C)c1ccc(F)cc1	0.7	2	5	60*	0.4	34
C=C(C)Cn1c(=O)c2c(nc3n2CCN3c2cccc(Cl)c2C)n(C)c1=O	0.5	/	/	6	0.9	50*
COc1cc(C(=O)Nc2cccc(-c3nncn3C)c2)cc(OC)c1OC	1.1	4	-1	-13	1.1	-8
COC(=O)c1sccc1NC(=O)CSc1ccccc1NS(=O)(=O)c1ccc(Br)cc1	0.2	-20	32*	19	0.8	80*
Cc1ccccc1NC(=O)NCC1CCCO1 (centres undefined)	1.1	6	-2	1	1	-6
CCOc1cccc(C2c3c(oc4cc(C)c(C)cc4c3=O)C(=O)N2CCCN(C)C)c1 (centres undefined)	0.5	5	-8	-5	1.1	50
COc1ccccc1C(=O)N1CCN(c2ccccn2)CC1	0.7	2	12	32	0.7	27
COc1ccc(-c2cc(C(=O)N3CCN(c4ccccn4)CC3)c3ccccc3n2)cc1	0.2	20	13	59*	0.4	77*
CCOC(=O)c1c(C)c2c(n1C)CCC/C2=N\O	0.7	0	5	60*	0.4	33
COc1ccc2c(c1OC)C(=O)N(c1cccc(C)c1)C2=O	3.1*	22	10	20	0.8	-211
CCn1nnc(-c2ccccc2NC(=O)c2cc(OC)c(OC)c(OC)c2)n1	0.1	-6	10	36	0.6	93*

Screening data deposited in PubChem BioAssay by several laboratories.
